Source: the supplement of paper PMC11732987, “Enantioselective OTUD7B fragment discovery through chemoproteomics screening and high-throughput optimisation” (Communications Chemistry, 2025)

What was measured:
Assay in all cases: log2 ratio of Biotin-Ahx-Ub-VS probe labelling (fragment/DMSO); higher = less target engagement (more negative = stronger competition), active = hit call of the paper (q ≤ 0.05, log2 ratio ≤ -1)
Conditions in all cases: compound concentration: 200 uM; treatment time: 3 h
USP34 = USP34 (UniProt Q70CQ2)
Sequence of USP34 (Q70CQ2 whole entry, the tested form may be a part): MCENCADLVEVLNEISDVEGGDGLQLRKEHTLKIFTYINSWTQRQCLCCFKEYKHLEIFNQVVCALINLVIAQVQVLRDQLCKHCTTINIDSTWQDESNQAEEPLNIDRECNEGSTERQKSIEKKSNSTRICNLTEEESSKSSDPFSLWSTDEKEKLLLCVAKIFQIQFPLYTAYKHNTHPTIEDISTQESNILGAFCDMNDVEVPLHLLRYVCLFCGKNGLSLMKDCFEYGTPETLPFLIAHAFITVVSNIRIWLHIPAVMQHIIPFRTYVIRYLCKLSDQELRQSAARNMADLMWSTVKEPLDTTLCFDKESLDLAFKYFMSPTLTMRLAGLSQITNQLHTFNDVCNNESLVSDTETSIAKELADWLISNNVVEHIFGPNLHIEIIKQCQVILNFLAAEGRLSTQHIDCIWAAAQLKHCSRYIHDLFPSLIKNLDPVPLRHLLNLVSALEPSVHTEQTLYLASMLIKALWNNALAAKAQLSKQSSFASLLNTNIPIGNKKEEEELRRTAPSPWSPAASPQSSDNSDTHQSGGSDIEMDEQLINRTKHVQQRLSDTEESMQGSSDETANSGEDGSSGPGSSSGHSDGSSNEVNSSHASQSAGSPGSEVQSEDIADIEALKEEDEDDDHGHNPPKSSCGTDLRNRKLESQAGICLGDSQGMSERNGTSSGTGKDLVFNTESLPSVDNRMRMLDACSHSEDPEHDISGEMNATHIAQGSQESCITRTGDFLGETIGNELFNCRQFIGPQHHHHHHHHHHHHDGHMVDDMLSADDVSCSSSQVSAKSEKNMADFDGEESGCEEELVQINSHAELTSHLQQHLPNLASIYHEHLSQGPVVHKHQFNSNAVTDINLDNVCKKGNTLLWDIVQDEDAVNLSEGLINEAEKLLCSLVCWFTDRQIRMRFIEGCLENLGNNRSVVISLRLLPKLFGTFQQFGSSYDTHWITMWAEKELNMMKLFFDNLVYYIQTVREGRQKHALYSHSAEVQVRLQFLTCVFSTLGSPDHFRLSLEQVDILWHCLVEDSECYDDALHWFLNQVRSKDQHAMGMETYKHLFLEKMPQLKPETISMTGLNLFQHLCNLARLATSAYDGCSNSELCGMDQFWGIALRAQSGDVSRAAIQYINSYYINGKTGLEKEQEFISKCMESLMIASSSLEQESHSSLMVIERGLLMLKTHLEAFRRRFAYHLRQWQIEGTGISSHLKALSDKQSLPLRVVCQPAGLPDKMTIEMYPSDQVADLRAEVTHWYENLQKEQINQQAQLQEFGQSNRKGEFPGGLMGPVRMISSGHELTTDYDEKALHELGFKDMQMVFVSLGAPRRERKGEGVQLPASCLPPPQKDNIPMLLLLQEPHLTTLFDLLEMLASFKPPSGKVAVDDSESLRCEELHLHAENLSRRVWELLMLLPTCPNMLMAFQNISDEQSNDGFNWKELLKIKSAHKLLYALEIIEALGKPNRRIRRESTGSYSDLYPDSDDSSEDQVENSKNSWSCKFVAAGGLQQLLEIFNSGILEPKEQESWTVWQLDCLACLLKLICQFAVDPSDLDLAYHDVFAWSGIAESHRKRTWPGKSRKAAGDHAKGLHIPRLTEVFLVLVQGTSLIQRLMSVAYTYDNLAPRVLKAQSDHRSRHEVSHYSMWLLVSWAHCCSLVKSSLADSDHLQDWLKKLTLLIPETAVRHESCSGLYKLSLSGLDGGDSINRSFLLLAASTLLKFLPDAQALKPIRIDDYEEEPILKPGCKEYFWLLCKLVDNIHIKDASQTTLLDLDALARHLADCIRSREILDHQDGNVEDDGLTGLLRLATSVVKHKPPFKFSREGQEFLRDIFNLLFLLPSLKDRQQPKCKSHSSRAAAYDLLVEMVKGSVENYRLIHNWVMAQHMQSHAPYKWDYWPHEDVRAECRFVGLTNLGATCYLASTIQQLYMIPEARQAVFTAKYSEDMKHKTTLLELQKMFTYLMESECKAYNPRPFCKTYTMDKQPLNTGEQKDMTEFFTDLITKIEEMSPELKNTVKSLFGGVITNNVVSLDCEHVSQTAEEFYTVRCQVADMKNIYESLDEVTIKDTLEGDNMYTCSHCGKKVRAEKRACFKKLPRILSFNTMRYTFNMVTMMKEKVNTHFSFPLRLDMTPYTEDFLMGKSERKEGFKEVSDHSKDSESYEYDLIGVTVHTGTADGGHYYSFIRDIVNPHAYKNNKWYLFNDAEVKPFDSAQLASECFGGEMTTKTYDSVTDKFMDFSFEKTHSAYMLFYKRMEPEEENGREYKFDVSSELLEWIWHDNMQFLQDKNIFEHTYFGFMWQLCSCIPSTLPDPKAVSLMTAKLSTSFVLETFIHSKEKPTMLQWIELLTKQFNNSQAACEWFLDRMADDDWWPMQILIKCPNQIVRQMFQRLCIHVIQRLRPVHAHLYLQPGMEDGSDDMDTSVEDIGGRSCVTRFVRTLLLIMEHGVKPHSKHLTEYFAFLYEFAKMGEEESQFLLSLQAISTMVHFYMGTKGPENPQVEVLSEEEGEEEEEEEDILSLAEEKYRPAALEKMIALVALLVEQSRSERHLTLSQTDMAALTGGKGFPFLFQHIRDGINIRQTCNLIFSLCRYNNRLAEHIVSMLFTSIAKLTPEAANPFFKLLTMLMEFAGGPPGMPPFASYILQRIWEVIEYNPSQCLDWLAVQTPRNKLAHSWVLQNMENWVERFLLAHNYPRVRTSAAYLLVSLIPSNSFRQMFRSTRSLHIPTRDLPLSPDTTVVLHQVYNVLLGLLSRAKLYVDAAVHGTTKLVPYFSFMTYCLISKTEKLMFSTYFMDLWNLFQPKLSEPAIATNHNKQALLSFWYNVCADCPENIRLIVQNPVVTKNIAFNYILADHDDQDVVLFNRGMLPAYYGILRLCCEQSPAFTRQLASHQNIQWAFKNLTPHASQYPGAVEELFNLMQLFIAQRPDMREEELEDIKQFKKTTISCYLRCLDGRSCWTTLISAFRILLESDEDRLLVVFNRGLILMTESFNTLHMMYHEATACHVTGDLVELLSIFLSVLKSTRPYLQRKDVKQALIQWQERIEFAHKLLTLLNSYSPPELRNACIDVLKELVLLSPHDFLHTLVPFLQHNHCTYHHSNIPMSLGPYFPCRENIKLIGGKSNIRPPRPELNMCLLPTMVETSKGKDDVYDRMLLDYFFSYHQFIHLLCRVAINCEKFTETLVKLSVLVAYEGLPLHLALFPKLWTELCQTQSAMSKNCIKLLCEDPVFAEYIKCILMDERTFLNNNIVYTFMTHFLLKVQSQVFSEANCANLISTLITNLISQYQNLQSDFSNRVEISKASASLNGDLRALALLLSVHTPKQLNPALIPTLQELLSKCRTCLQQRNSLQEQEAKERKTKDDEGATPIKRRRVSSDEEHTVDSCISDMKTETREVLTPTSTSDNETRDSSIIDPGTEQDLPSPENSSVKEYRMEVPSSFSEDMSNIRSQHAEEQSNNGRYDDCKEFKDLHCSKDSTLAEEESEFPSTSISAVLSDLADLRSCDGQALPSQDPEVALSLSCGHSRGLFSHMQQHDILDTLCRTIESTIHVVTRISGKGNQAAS
Procedure, shortened: (§1)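 Each value is an average log2 ratio of fragment to vehicle, tested by unpaired t-test. The underlying Spectronaut label-free quantities were global-median-normalised, and only proteins with ≥2 unique peptides were included. Triplicate HEK293T lysate samples (495 µg) were exposed to fragment at 200 µM or vehicle for 3 h, then to Biotin-Ahx-Ub-VS at 0.5 µM final for 1 h, before NeutrAvidin enrichment of labelled DUBs, LysC and trypsin digestion, and diaPASEF LC-MS/MS.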

USP36 = target: T1, USP36 (UniProt Q9P275)
T1 sequence (whole entry): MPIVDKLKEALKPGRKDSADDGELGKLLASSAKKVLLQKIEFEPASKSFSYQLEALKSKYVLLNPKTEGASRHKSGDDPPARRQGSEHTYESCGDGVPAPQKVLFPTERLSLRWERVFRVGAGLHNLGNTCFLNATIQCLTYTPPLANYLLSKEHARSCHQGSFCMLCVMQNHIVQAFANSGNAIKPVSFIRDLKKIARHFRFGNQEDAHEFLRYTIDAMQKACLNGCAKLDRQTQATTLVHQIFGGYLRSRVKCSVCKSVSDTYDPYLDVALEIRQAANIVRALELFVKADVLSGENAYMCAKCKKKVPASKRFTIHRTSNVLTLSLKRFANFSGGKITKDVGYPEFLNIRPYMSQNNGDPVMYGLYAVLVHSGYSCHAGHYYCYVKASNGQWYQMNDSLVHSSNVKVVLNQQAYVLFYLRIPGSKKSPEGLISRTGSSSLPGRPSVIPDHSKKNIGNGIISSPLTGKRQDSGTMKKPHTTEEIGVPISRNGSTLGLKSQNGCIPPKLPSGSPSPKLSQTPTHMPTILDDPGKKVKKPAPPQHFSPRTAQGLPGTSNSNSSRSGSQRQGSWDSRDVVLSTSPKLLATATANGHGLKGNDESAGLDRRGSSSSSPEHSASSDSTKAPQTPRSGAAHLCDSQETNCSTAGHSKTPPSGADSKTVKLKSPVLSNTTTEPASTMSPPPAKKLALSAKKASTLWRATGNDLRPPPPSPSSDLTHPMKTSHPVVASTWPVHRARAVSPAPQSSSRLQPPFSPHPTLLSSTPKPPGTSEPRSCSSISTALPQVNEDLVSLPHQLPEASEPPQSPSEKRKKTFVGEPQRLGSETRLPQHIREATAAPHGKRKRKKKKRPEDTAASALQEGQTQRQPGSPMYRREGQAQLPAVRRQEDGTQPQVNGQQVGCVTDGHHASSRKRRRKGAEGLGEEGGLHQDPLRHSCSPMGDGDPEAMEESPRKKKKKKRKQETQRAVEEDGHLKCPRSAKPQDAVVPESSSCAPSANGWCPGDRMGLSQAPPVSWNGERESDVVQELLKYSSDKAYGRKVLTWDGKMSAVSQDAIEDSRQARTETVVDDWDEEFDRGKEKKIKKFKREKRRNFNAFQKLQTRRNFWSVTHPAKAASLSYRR
Procedure, shortened: as §1

USP38 = target: T2, USP38 (UniProt Q8NB14)
T2 sequence (whole entry): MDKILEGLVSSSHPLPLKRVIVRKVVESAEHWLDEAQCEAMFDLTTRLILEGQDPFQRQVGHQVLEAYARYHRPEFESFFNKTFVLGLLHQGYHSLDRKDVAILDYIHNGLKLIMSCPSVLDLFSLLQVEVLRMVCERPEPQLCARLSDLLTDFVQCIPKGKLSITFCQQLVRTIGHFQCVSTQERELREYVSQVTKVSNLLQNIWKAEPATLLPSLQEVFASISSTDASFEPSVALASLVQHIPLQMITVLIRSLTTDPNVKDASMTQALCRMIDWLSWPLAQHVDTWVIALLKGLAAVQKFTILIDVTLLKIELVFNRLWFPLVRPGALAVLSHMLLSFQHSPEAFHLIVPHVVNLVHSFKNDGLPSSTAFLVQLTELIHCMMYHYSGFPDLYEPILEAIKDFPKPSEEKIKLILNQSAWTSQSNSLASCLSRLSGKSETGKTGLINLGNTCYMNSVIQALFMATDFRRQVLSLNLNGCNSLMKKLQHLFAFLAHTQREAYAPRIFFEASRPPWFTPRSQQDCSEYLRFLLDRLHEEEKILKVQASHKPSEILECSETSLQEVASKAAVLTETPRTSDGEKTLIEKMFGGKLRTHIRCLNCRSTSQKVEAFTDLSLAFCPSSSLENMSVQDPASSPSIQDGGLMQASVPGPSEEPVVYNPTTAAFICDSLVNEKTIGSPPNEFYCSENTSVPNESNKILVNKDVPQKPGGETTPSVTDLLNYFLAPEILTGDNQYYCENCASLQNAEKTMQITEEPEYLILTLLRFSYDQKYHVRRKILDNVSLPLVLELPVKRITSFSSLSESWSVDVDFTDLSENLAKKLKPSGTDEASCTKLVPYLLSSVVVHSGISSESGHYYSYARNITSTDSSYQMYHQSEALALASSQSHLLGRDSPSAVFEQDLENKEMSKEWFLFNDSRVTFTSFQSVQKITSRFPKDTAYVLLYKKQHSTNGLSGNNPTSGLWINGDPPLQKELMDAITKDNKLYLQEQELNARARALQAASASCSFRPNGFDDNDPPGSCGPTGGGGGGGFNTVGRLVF
Procedure, shortened: as §1

USP39 = target: T3, USP39 (UniProt Q53GS9)
T3 sequence (whole entry): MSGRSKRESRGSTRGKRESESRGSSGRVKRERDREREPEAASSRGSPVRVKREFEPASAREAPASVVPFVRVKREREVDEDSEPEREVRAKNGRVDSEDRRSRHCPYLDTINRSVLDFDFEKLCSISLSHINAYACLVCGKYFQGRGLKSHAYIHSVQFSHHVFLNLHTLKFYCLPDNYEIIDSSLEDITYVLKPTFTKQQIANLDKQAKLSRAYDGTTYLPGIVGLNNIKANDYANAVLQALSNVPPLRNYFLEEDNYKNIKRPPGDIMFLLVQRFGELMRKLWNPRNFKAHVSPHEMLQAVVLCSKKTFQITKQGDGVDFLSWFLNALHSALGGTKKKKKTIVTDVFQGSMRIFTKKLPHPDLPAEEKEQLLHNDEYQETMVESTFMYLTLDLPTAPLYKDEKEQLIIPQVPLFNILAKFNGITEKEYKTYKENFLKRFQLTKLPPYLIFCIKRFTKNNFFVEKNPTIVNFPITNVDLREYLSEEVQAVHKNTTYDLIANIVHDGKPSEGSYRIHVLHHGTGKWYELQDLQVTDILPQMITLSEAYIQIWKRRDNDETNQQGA
Procedure, shortened: as §1

USP4 = target: T4, USP4 (UniProt Q13107)
T4 sequence (whole entry): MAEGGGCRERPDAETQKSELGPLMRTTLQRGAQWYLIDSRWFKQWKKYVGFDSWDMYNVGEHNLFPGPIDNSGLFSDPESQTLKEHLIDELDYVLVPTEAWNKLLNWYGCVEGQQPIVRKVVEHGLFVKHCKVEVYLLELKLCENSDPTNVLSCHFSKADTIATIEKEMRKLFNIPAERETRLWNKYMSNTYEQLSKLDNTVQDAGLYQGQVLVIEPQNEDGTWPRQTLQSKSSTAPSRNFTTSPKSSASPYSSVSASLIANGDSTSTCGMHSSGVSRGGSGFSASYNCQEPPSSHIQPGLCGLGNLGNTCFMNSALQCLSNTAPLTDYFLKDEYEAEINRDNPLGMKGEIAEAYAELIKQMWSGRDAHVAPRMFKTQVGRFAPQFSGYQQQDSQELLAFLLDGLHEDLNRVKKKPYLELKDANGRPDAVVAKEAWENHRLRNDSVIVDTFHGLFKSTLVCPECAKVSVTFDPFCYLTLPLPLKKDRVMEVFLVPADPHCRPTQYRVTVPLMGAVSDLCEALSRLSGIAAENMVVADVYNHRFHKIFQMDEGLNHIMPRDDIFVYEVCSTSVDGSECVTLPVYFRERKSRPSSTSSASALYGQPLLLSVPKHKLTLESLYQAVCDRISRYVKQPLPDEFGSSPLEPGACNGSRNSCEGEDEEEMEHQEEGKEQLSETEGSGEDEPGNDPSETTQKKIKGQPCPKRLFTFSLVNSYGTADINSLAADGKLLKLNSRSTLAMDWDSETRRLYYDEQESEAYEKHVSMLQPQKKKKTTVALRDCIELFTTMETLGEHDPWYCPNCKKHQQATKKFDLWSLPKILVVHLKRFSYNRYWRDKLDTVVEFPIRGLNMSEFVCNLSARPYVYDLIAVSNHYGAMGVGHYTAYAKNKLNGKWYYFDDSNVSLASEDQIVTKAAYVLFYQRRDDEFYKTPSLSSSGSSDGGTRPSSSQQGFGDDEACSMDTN
Procedure, shortened: as §1

Measured: log2 ratio of Biotin-Ahx-Ub-VS probe labelling

O=C(CCl)N1CCOC2(CCC2)CC1
inactive: USP34 -0.139 | USP36 -0.163 | USP38 -0.056 | USP39 0.138 | USP4 -0.409
